Measured values from PubChem BioAssay (Tox21).
Values joined by “and” are separate entries in the source; they are usually repeats but may differ in a detail not shown here. Equal entries are not always repeated. Inconclusive results are not listed. A call without a number means that no potency is given here. Where a structure was tested more than once in an assay, its records may differ in their call. Active and inactive are the calls of the source. Calls come from the whole dose curve; as a rule, active = well fitted inhibition curve with a large enough effect in the signal ratio in the repeat runs, with a control signal flat; inconclusive = weak or mixed curves, or effect the other way; inactive = flat fitted curve, though single readings scatter; the % refers to the signal ratio.

biological target: D(2) dopamine receptor (Homo sapiens) (UniProt P14416); test: Dopamine D2 receptor (DRD2) small molecule antagonists, cell-based qHTS assay (AID 1963595); settings: HEK293-DRD2 cAMP HTRF antagonist mode; series mostly up to 92.4 µM
Sequence (P14416 whole entry, looked up): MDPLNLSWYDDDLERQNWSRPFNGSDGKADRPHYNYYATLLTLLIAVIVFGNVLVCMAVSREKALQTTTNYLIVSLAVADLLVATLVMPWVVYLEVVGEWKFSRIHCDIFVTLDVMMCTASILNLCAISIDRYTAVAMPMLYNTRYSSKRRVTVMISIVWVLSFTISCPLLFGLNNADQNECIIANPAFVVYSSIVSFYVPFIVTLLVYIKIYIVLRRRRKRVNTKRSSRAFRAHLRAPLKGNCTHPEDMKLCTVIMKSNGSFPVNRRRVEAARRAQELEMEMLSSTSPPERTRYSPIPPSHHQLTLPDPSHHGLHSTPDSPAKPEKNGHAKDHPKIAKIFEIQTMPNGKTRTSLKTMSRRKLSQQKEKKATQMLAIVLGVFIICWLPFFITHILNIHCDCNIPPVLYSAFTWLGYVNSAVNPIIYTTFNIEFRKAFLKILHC
Description: National Center for Advancing Translational Sciences [NCATS]
Division of Preclinical Innovation [DPI]
U.S. Environmental Protection Agency [EPA]
National Institutes of Environmental Health Sciences [NIEHS]
National Toxicology Program [NTP]
U.S. Food and Drug Administration [FDA]
DRD2 is the D2 subtype of the dopamine receptor, which is coupled to Gi subtype of G protein-coupled receptor. This G protein-coupled receptor inhibits adenylyl cyclase activity. The DRD2-HEK293 cell line stably expressing D2 dopamine receptor can be used for screening agonists and antagonists of interactions between D2 and its ligands. The Hek293-DRD2 cAMP assay is based on HTRF technology. It measures changes of cAMP accumulation in response to Gi coupled GPCR activation or inhibition.
Tox21 Assay Protocol Summary:
DRD2-Hek293 cells were dispensed at 600 cells/3uL/well in 1536-well white plates using a Multidrop Dispenser. After the assay plates were incubated at a 37 C/5% CO2 incubator for 24 h, 1 uL of Ro20-1724 at final concentration of 0.1 mM was transferred to the assay plate by a Flying Reagent Dispenser. Following Ro20-1724 addition, 23 nL of compound dissolved in DMSO, positive controls or DMSO only was added to the assay plates via Wako pintool station. The assay plates were incubated at room temperature for 10 min. Next, 1 uL of mixture of NKH477 (final concentration at 200 nM) and quinpirole (final concentration at 12 nM) was added into the plates. After the assay plates were incubated at room temperature for an additional 30 min, 2.5 ul/well of cAMP-d2 and 2.5 ul/well of anti-cAMP-cryptate were added respectively into the assay plates using a Flying Reagent Dispenser. The plates were incubated at room temperature for 1 h. The fluorescence intensity in the plates was measured at 340 nm excitation and 665 & 620 nm emission by an Envision plate reader.
Potency is the fitted concentration of half-maximal effect.

SMILES	Potency
CNC(=O)O/N=C/C(C)(C)S(C)(=O)=O	inactive
Cc1cnc(C2=NC(C)(C(C)C)C(=O)N2)c(C(=O)O)c1 (stereo not given)	inactive
[O]=[Cr](=[O])([OH])[O][Cr](=[O])(=[O])[OH]	inactive
Clc1ccccc1-c1nnc(-c2ccccc2Cl)nn1	inactive
OCC(Br)CBr (stereo not given)	inactive
BrCCBr	inactive
CCOP(OCC)OCC	inactive
CCCCCCCCCC(CC)c1ccc(S(=O)(=O)O)cc1 (stereo not given)	inactive
O=[N+]([O-])c1ccc([As](=O)(O)O)cc1	inactive
NC(=O)CF	inactive
C/C(=N\NC(=O)Nc1cc(F)cc(F)c1)c1ncccc1C(=O)O	inactive
CCN(N=O)C(N)=O	inactive
CC1(C)[C@H](C(=O)O[C@H](C#N)c2cccc(Oc3ccccc3)c2)[C@@H]1/C=C(\Cl)C(F)(F)F	inactive
ClCc1cccnc1	inactive
CC(c1ccc(O)cc1)c1ccc(O)cc1	inactive
CC(C)OC(=O)Cc1ccccc1	inactive
Cc1ccc(CCl)cc1	inactive
N#Cc1cccc(C#N)c1	inactive
CC(C)=CC1C(C(=O)OCN2C(=O)C3=C(CCCC3)C2=O)C1(C)C (stereo not given)	inactive
O=[N+]([O-])c1ccccc1-c1ccccc1	inactive

SMILES	Potency
O=[N+]([O-])c1cccc2ccccc12	inactive
CC(=O)CC(c1ccc(Cl)cc1)c1c(O)c2ccccc2oc1=O (stereo not given)	inactive
Cl/C=C/CCl	inactive
COC(=O)Cc1ccccc1	inactive
O=P(O)(O)CN(CP(=O)(O)O)CP(=O)(O)O	inactive
CCCCCON=O	inactive
CCOC(=O)c1ccccc1C(=O)OCC	inactive
N#CC(Cl)Cl	inactive
CC1=C2[C@H]3OC(=O)[C@@H](C)[C@@H]3CC[C@@]2(C)C=CC1=O	inactive
CCNc1nc(Cl)nc(NCC)n1	inactive
CCCCN(CCCC)SN(C)C(=O)Oc1cccc2c1OC(C)(C)C2	inactive
O=S(=O)(c1ccccc1)c1ccccc1	inactive
CCCCCCCCCCCCCC[P+](CCCCCC)(CCCCCC)CCCCCC	12.2 µM (active) and 21.9 µM (active) and inactive
Nc1ccccc1C(=O)OCCc1ccccc1	inactive
O=c1nc(O)n(Cl)c(=O)n1Cl	inactive
CCN(CC)C(=O)SCc1ccc(Cl)cc1	inactive
CC(=O)/C=C/c1ccccc1	inactive
C1CCC2CCCCC2C1 (stereo not given)	inactive
COP(=S)(OC)Oc1ccc([N+](=O)[O-])cc1	inactive
[CH3][Sn]([CH3])([Cl])[Cl]	inactive
